# FXIa inh mix – FXIa protease inhibitors in compound pools, primary screen, biochemical, 10-compound mixtures | Coagulation factor XI (Homo sapiens), P03951 | purified FXIa, fluorogenic substrate, pooled mixtures | inhibition, % at 5 µM | 62,000 tested, 0.19% active | AID 680, 2007;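 note: each value is inhibition by a whole ten-compound pool holding the compound; 0% = enzyme with no mixture and 100% = wells lacking enzyme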
# Target sequence (P03951 19-387 limits assumed): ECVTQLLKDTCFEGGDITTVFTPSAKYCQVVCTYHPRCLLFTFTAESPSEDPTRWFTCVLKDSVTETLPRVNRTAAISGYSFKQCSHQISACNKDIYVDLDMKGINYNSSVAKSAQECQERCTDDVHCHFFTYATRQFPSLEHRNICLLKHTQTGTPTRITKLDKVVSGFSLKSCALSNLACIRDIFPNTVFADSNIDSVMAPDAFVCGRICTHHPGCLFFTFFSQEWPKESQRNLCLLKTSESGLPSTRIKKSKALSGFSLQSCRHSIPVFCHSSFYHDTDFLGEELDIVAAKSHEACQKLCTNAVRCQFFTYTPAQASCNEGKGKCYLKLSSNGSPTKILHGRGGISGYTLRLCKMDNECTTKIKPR
# Target sequence (P03951 388-625 limits assumed): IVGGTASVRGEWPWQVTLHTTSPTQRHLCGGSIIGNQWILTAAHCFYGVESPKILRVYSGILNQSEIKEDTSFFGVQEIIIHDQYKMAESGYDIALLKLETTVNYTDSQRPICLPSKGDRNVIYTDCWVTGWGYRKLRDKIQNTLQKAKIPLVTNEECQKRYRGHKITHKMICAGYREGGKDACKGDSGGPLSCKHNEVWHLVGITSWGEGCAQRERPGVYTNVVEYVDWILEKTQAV
# FXIIa mix inh – human factor XIIa inhibitors, primary screen, biochemical, pooled compound mixtures, fluorogenic substrate; inhibition, % at 5 µM; Coagulation factor XII (Homo sapiens), P00748; 62,000 tested, 0.2% active; purified FXIIa;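 note: 0% = enzyme without compound and 100% = no enzyme blank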
# D1 mod – D1 CRE-luciferase signal change, two-sided – cell-based, HEK293 D1, dopamine EC30, D1 allosteric modulator project, primary screen; D(1A) dopamine receptor (Homo sapiens), P21728; dopamine EC30 potentiation; actives deviate in either direction; B-score at 10 µM; 58,000 tested, 5.9% active; AID 641, 2007;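 active = luminescence count or its row- and column-corrected plate score outside the 99.7% band of the plate's sample wells, on either side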
# Candida biofilm – clotrimazole potentiators killing Candida biofilms, primary screen, with clotrimazole, Alamar Blue | C. albicans biofilm + clotrimazole | inhibition, % at 6 µM | 85,000 tested, 0.14% active;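 active = inhibition above 20%; inactive = inhibition below 20%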;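 note: preformed 24 hr biofilms exposed to compound for 48 hr; 0% = biofilm without compound and 100% = blank killed by clotrimazole plus chlorhexidine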
# HePTP inhibitor – inhibitors of human HePTP phosphatase, primary screen, biochemical, absorbance, leukemia target; recombinant HePTP phosphatase activity, OD absorbance; Tyrosine-protein phosphatase non-receptor type 7 (Homo sapiens), P35236; 110,000 tested, 0.64% active; inhibition, % at 20 µM; in the data active = inhibition above about 50%;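 note: plate controls were vehicle for no effect and reference inhibitor for full effect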
# TNAP act mid DEA – human TNAP enzyme activators, primary screen, biochemical, luminescent, intermediate phosphate acceptor level. purified TNAP, CDP-star luminescence, 100 mM DEA, 30 min; hits give high values; scale: 0 levamisole-inhibited, 1 vehicle-only enzyme. activation factor at 20 µM. 64,000 tested, under 10 active;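 active = activation factor of at least 2 at 20 µM, relative to controls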
# D1 PAM confirm – D1 receptor positive allosteric modulators, retest, confirmation, cell-based, HEK293 D1, CRE-luciferase, duplicate. shares compounds with D1 mod. dopamine EC30 potentiation; hits give high values. luminescence at 10 µM. 2,200 tested, 88% active. AID 642, 2007;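 active = luminescence in either of two replicates above the same-plate mean plus 3 SD of the low-dose dopamine control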
# D1 ag no DA – D1 receptor agonism without dopamine, confirmation, mechanism study for D1 allosteric modulator project, cell-based, HEK293 D1, CRE-luciferase, secondary assay 1. shares compounds with D1 mod. luminescence, no dopamine; hits give high values. luminescence at 10 µM. 1,900 tested, 0.8% active. AID 646, 2007; in the data active = luminescence above about 3900
# Isoprot counter – counter-screen for D1 modulators: isoproterenol response in HEK293 cells; 2,200 tested, 63% active; AID 647; HEK293 D1 CRE-luciferase, isoproterenol EC30 counter-screen; hits give high values; shares compounds with D1 mod; luminescence at 10 µM;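 active = luminescence in either replicate above plate mean of wells with a partly effective reference agonist dose plus 3 SD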;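 note: isoproterenol raises cAMP through native beta-adrenoceptor Gs so signal bypasses D1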
# The depositor's hits bear a star; · = no result shown. This is one part of a sample in which hits are shown more often than they occur. Cut-off read from the data, not from the text of the source, unless noted: active = inhibition above about 20% (passing the limit was not always enough); inactive = the rest.
SMILES,FXIa inh mix,FXIIa mix inh,D1 mod,Candida biofilm,HePTP inhibitor,TNAP act mid DEA,D1 PAM confirm,D1 ag no DA,Isoprot counter
CCC1CCc2c(sc3ncnc(N4CCOCC4)c23)C1 (stereo unspecified),10,3,17*,8,6,0.9,15132*,1584,3760*
CC(C)=CC/C=C1\CCC2C(=O)N(c3ccccc3)C(=O)C2C1 (stereo unspecified),·,·,·,·,-4,·,·,·,·
N/C(=N\N=C\c1cc(Br)cc(Br)c1O)c1nonc1N,·,·,·,·,-7,·,·,·,·
COc1ccc(N2C(=O)C3CCCN3C2c2ccccc2)cc1Cl (stereo unspecified),3,2,2.8*,3,-11,1,5744*,1680,2896
O=c1[nH]c2cc3c(cc2cc1C(c1nnnn1C1CCCC1)N1CCSCC1)OCCO3 (stereo unspecified),-3,25,6.9*,4,6,0.8,10448*,1784,2992
N#CC1=C(N)Oc2nc(-c3ccccc3)[nH]c2C1c1cccnc1 (stereo unspecified),-4,4,5.1*,-2,-7,0.8,8448*,1564,3604
COc1ccccc1C(=O)Nc1ccccc1[N+](=O)[O-],·,·,·,·,6,·,·,·,·
c1ccc2c(c1)CCCN2c1nc2ccccc2n2cnnc12,4,-5,7*,4,0,0.9,9840*,1760,4860
N#Cc1nc(N2CCCCC2)nc(N2CCOCC2)n1,-2,8,7.5*,7,-11,1,9460*,·,3104*
O=C(NC1CCCCC1)C12CC3CCC(CC(C3)C1)C2,·,·,·,·,-6,·,·,·,·
c1csc(-c2nn3c(Cn4nnc5ccccc54)nnc3s2)c1,2,-39,5.6*,0,-1,0.9,9180*,1476,3180
CCc1nc(C)c(C#N)c2cc(OC)c(OC)cc12,1,-5,4.4*,2,3,0.9,11084*,1576,4356*
CCOc1ccc(/C=C2/SC(=S)N(C)C2=O)cc1,·,·,·,·,-18,·,·,·,·
c1cncc(-c2nnc3n2N=C(c2cccs2)CS3)c1,5,10,4.1*,1,8,1,15800*,1740,4104*
Cc1onc(-c2ccccc2)c1C(=O)Oc1cccnc1,6,2,6.7*,9,7,1,13128*,1560,3512*
c1ccc(-n2c(SCc3ccncc3)nnc2-c2ccco2)cc1,1,6,10*,10,9,0.9,14488*,·,3300*
c1ccc2c(N3CCCC3)nc(-c3ccncc3)nc2c1,2,-4,9.2*,1,8,0.9,18800*,1668,5336*
CCC(C)NC(=O)c1cnn2c(C)c3c(nc12)CCCC3 (stereo unspecified),0,4,7*,8,2,0.7,11440*,1904,3556*
N#Cc1nc(-c2cccs2)oc1NCCc1ccccc1,0,3,12*,2,7,0.8,14100*,1620,13268*
CC(C#N)Sc1ncnc2sc3c(c12)CCC3 (stereo unspecified),9,-3,6.3*,0,7,0.9,21012*,1792,4668*
Cc1ccc(NC2=NC3(CCCC3)N=C(N)N2)c(C)c1,·,·,·,·,0,·,·,·,·
COc1cc2c(cc1OC)C1=C(C#N)COCN1CC2,4,1,15*,6,7,1,9624*,1768,4436*
C=CCc1ccccc1OCCn1ccnc1,1,6,4.2*,1,10,0.8,15712*,1544,3192
NC(=O)CSc1nnc(-c2cccs2)n1-c1ccccc1,·,·,·,5,·,·,·,·,·
COc1ccccc1N(CC(=O)N1CCCCCC1)S(C)(=O)=O,2,-6,-0.0036,5,-2,0.9,·,·,·
SMILES,FXIa inh mix,FXIIa mix inh,D1 mod,Candida biofilm,HePTP inhibitor,TNAP act mid DEA,D1 PAM confirm,D1 ag no DA,Isoprot counter
Cc1ccc(S(=O)(=O)Nc2ccc(O)c(C)c2)cc1,·,·,·,·,-6,·,·,·,·
CCSc1nc(-c2ccco2)ccc1C#N,12,3,2.7*,0,9,0.8,6188*,1560,2392
CC(=O)Nc1ccc(NC(=O)c2ccc(C(F)(F)F)cc2)cc1,·,·,·,·,6,·,·,·,·
Cc1ccnc(NC(=O)C2CCCCC2C(=O)O)c1 (stereo unspecified),·,·,·,·,9,·,·,·,·
CCOC(=O)c1c(NC(=O)Cc2ccc(Cl)cc2)sc(C(=O)Nc2ccccc2)c1C,·,·,·,·,3,·,·,·,·
CC1(C)CC(=O)C2=C(C1)OC(N)=C(C#N)C2CCc1ccccc1 (stereo unspecified),·,·,8.9*,-1,·,·,20388*,1576,3000*
COc1ccc(CCNC(=O)c2[nH]c(C)c(C(C)=O)c2C)cc1OC,8,5,0.1,3,6,0.9,·,·,·
CCOc1cc2oc(=O)c(CC)c(C)c2cc1CC,·,·,·,·,-5,·,·,·,·
COc1ccc(-c2csc(Cc3nnc4n3CCCCC4)n2)cc1OC,8,7,20*,4,8,1,24836*,1564,5160*
O=C(CSCc1ccc(Cl)cc1)N/N=C/c1ccc(Sc2cccc3cccnc23)o1,·,·,·,·,2,·,·,·,·
Cc1cc(NCCCN(C)C)n2c(nc3ccccc32)c1C#N,·,·,·,·,-3,·,·,·,·
Cc1csc(NC(=O)c2ccc(Cl)c([N+](=O)[O-])c2)n1,·,·,·,·,15,·,·,·,·
O=C(Cc1ccc([N+](=O)[O-])cc1)N1N=C(c2cccnc2)CC1(O)C(F)(F)F (stereo unspecified),·,·,·,·,3,·,·,·,·
C=CCN1C(=O)/C(=C/c2ccc(Cl)cc2)C(=O)NC1=S,·,·,·,·,5,·,·,·,·
CSc1nnc(-c2ccccc2)o1,8,4,1.5,7,2,0.9,·,·,·
COCc1cc(C)nc(NCCO)c1C#N,·,·,·,4,·,·,·,·,·
